Measurements reported in PubChem BioAssay AID2391 (Southern Research Specialized Biocontainment Screening …, 2010).
About 410 (0.13%) of roughly 310,000 compounds were called active. Another 2% or so got no clear call; they are omitted. The rule behind the calls is not given here. Not all results are given here. Potency and affinity values are given separately.

Experiment: inhibition of RSV-induced cytopathic effect – HEp-2 cells, primary 10 µM value included (AID 2391)
Conditions: at 10 µM, hits give high values

CPE inhibition, inactive:
O=C1CS/C(=N/N=C\c2ccn[nH]2)N1 6.91%
Cc1c(C(=O)O)cccc1-c1ccc(/C=N/n2cnnc2)o1 0.79%
COc1ccc(C(=O)OCC(=O)N(C)C2CCS(=O)(=O)C2)cc1Br (centres undefined) 1.57%
CCOC(=O)c1c(CC(C)C)csc1NC(=O)COC(=O)c1cc(OC)c(OC)cc1[N+](=O)[O-] 3.28%
C[C@@H]1NS(=O)(=O)[C@H]2C[C@@H]3C=C[C@]2(O3)[C@H]1OC(=O)Nc1ccc(C(F)(F)F)cc1[N+](=O)[O-] 0.31%
Cc1cc(C(=O)O[C@H]2[C@H](Cc3ccccc3)NS(=O)(=O)[C@H]3C[C@@H]4C=C[C@]23O4)ccc1[N+](=O)[O-] 1.3%
CCN(Cc1ccccc1)C(=O)Cc1c[nH]c2ccccc12 4.41%
O=[N+]([O-])c1ccc(-c2ccc(/C=N/O)o2)cc1 11.6%
Cc1ccc(-c2ccc(/C=N/NC(=S)Nc3ccccc3)o2)cc1[N+](=O)[O-] 17.4%
CC(=O)Nc1ccc(NC(=O)CSc2ccc(-c3ccc4c(c3)OCO4)nn2)cc1 3.37%
CCOC(=O)C1CCCN(c2c(Nc3ccc(C)c(C)c3)c(=O)c2=O)C1 (centres undefined) 1%
COc1cccc(OCCCN2CCN(S(=O)(=O)c3ccc(NC(C)=O)cc3)CC2)c1 3.71%
CCc1c(C(=O)Nc2cc(C)cc(C)c2)[nH]c(C)c1C(C)=O 2.64%
COc1ccc(C(CNC(=O)Cc2ccccc2)N2CCCCC2)cc1 (centres undefined) -0.35%
COc1ccc(C(CNC(=O)COc2ccccc2)N2CCCCC2)cc1 (centres undefined) 0.71%
NC(=O)c1ccsc1NC(=O)COC(=O)c1nc(Cl)ccc1Cl -1.24%
COc1ccccc1N1CCN(Cc2nc3ccccc3[nH]2)CC1 1.74%
c1ccc(N2CCN(c3nc4ccccc4[nH]3)CC2)nc1 -2.6%
Oc1ccc(N2CCN(Cc3nc4ccccc4[nH]3)CC2)cc1 13.2%
c1ccc2[nH]c(CN3CCCCCC3)nc2c1 0.95%
COC(CNS(=O)(=O)c1cccc2nonc12)OC 3.28%
CCN(CC(=O)Nc1c(F)cccc1F)C(=O)c1ccc(N2CCCCC2)c([N+](=O)[O-])c1 5.38%
Cc1csc(NC(=O)c2ccc[nH]c2=O)n1 0.61%
COc1ccc(OCCOC(=O)C(C)NS(=O)(=O)c2ccc(NC(C)=O)cc2)cc1 (centres undefined) 0.13%
CCOC(=O)N1CCN(CC(=O)Nc2nc3ccc(OC)cc3s2)CC1 10.2%
O=c1c2ccccc2nc(SCc2ccc([N+](=O)[O-])cc2)n1CCCO 4.2%
O=C(CSc1nc2ccccc2n1CC(=O)NCc1ccccc1)NCc1ccco1 -0.09%
CCn1c(SCC#N)nc2ccccc2c1=O 1.07%
CCC(Sc1nc2ccccc2c2nc3ccccc3n12)C(=O)NCc1ccco1 (centres undefined) -0.18%
Cn1c(SCC#N)nc2ccccc2c1=O 2.04%
Cc1cccc(C(=O)O/N=C/c2c(N3CCOCC3)n(C)c3ccccc23)c1 -0.89%
COC(=O)Cc1c(C)c2ccc(OC3CCCCC3=O)cc2oc1=O (centres undefined) 6.9%
CN(C)c1ccc(NC(=O)CSc2nc(C3CC3)nc3ccccc23)cc1 3.13%
CCC(C)NC(=O)c1nc2c(nnn2Cc2ccccc2Cl)c(=O)[nH]1 (centres undefined) 1.33%
CC1C2C(C)N(C)C(=O)N(C)C2N(C)C(=O)N1C (centres undefined) 2.07%
CCOc1ccc2nc(NC(=O)C(NS(=O)(=O)c3cccs3)C(C)C)sc2c1 (centres undefined) 19.6%
CCOc1ccc2nc(NS(=O)(=O)c3cccs3)sc2c1 1.43%
CCCC(=O)Nc1nc2ccc(OCC)cc2s1 2.67%
CC1(C(=O)Nc2nc3ccccc3s2)CC1(Br)Br (centres undefined) 9.49%
C/C(=N/NS(C)(=O)=O)c1ccc2ccccc2c1 -0.76%
CC(C)C(=O)Nc1cccc(-c2cnc3ccccc3n2)c1 -1.56%
O=C(NNC(=O)C1CC1c1ccccc1)Nc1ccccc1 (centres undefined) 1.51%
Cc1cc(N2CCOCC2)n2cc(-c3ccccc3)nc2n1 1.5%
Cc1cc(N2CCN(c3ccccc3Cl)CC2)n2cc(-c3ccccc3)nc2n1 5.23%
CCCC(=O)N/C(N)=N/c1nc(C)c2ccccc2n1 0.78%
N#CCCn1cc(CNC2CCC(O)CC2)c2ccccc21 (centres undefined) 2.18%
Cn1nc(SCC(=O)O)sc1=S -0.46%
Cc1ccc2cc(CN(CC3CCCO3)C(=S)NCc3ccco3)c(=O)[nH]c2c1 (centres undefined) 1.42%
Cc1ccc2cc(CN(Cc3ccco3)C(=S)NCC3CCCO3)c(=O)[nH]c2c1C (centres undefined) 2%
COc1ccc(C(=O)COC(=O)CCn2nnc(-c3cccs3)n2)cc1 1.36%
O=[N+]([O-])c1cc(C(F)(F)F)ccc1N1CCCC(O)C1 (centres undefined) 9.15%
NC(=O)C1CCN(c2ccc(C(F)(F)F)cc2[N+](=O)[O-])CC1 16.8%
COCC1CCN(C(=O)C2CCC(=O)N(Cc3cccc(F)c3)C2)CC1 (centres undefined) 2.17%
c1ccc2c(c1)nnn2Cc1nnc2sc(-c3ccncc3)nn12 1.65%
c1ccc(Cc2nn3c(Cn4cnc5ccccc54)nnc3s2)cc1 5.56%
c1csc(-c2nn3c(Cn4nnc5ccccc54)nnc3s2)c1 26.6%
c1cncc(-c2nn3c(Cn4cnc5ccccc54)nnc3s2)c1 15.6%
Clc1cccc(-c2nn3c(Cn4cnc5ccccc54)nnc3s2)c1 34%
c1ccc2c(c1)ncn2Cc1nnc2sc(-c3ccncc3)nn12 -0.84%
Cc1ccc[n+](C(C)C(=O)Nc2ccc(C)c([N+](=O)[O-])c2)c1 (centres undefined) 0.22%
COc1cccc(NC(=O)CNc2cc(S(=O)(=O)N3CCOCC3)ccc2N2CCCC2)c1 -0.7%
CC(C)(C)C(=O)NC(=S)NCCc1ccccc1 2.62%
CC(C)(C)CC(=O)NC(=S)NCc1ccccc1 5.07%
COc1ccc(/C(C)=N/OCC(=O)N=Nc2c(O)[nH]c3ccc(Br)cc23)cc1 4.9%
O=C(Nc1ccc(F)cc1F)C1CC(=O)N(Cc2ccccc2)C1 (centres undefined) 0.74%
CCc1c(C)nc2ncnn2c1N1CCC(C(=O)NCc2cccs2)CC1 11%
O=C(NC(=S)NNC(=O)c1ccccc1O)c1cccc([N+](=O)[O-])c1 16.2%
CCn1c(C2CC(=O)N(Cc3ccccc3)C2)nc2ccccc21 (centres undefined) 1.99%
C=CCN1CC(c2nc3ccccc3n2CCOc2ccccc2)CC1=O (centres undefined) 0.6%
Cn1c(SCC(=O)NC2CCCC2)nnc1-c1ccncc1 0.88%
COc1ccc(C(=O)Nc2cccc(C(=O)N3CCCCC3)c2)cc1 3.16%
CCc1ccccc1Nc1nc(N)nc(COC(=O)c2c(C)noc2C)n1 3.24%
Cc1ccccc1Nc1nc(N)nc(COC(=O)c2cccn2C)n1 4.72%
Cc1nn(-c2ccccn2)c(C)c1Oc1ccccc1O 0.08%
Cc1cc(C)nc(-n2nc(C)c(Oc3ccccc3O)c2C)n1 1.29%
CCC(=O)c1ccc(OCC(=O)N(C)CC(=O)Nc2cccc(F)c2)cc1 -0.9%
CC(=O)Nc1ccc2c3c(cccc13)CC2 3.08%
Cc1cccc(NC(=O)[C@H](Cc2c[nH]c3ccccc23)NC(=O)[C@@H]2Cc3ccccc3CN2)c1 3.9%
COc1ccc(NC(=O)[C@H](Cc2c[nH]c3ccccc23)NC(=O)[C@@H]2Cc3ccccc3CN2)cc1 1.35%
Cc1cc(N2CCOCC2)nc2ccc(NC(=O)CCC(=O)N3CCN(c4ccccc4F)CC3)cc12 13.8%
CC(NC(=O)COc1ccc(Br)cc1)C(=O)O (centres undefined) 0.8%
O=C1N=C(N2CCOCC2)S/C1=C\c1ccc(OS(=O)(=O)c2ccccc2)cc1 0.11%
CN1CCN(C2=NC(=O)/C(=C/c3ccccc3OS(=O)(=O)c3ccccc3)S2)CC1 1.12%
CC(=O)N1c2ccccc2N(Cc2ccc(C)cc2C)C(=O)C1(C)C 5.65%
Cc1cc(C)nc(NC(=O)c2c(F)c(F)c(F)c(C(=O)Nc3cc(C)cc(C)n3)c2F)c1 -2.23%
CCC(=O)N1CCN(c2cc3c(cc2F)c(=O)c(C(=O)O)cn3CC)CC1 0.7%
CCn1cc(C(=O)O)c(=O)c2cc(F)c(N3CCN(C(=S)NC(=O)c4ccccc4)CC3)cc21 -1.03%
CCn1cc(C(=O)NCc2ccco2)c(=O)c2cc(F)c(N3CCN(C(=O)c4ccco4)CC3)cc21 0.76%
CCn1cc(C(=O)NCc2ccncc2)c(=O)c2cc(F)c(N3CCN(C(=O)c4ccco4)CC3)cc21 4.28%
COc1ccccc1C1CCCN1Cc1nc(-c2cc3c(cc2Cl)OCO3)oc1C (centres undefined) 1.45%
CCOc1ccccc1-c1nc(CN2CCCC2c2nccs2)c(C)o1 (centres undefined) 5.15%
COCc1ccc(CN2CCCC(CO)(Cc3ccccc3C)C2)o1 (centres undefined) -0.94%
CCOC(=O)c1cnc(Cc2ccccc2)[nH]c1=O 1.25%
N#Cc1nc(COc2ccccc2Cl)oc1N1CCCC1 40.5%
